NTR1 ag = agonists of human neurotensin receptor NTR1; NTR1-U2OS beta-arrestin-GFP spot imaging, agonist mode; actives 0.17% (n = 330,000); AID 493036; activation, % at 20 µM;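 active = activation at or above 40% of the spot to cytoplasm intensity ratio, with at least 20 cells analyzed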;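 note: 0% = DMSO without peptide and 100% = 100 nM NTR1 peptide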
MEKK3 PB1 HTS = modulators (inhibitors or enhancers) of MEK5 binding to human MEKK3 PB1 domain | bead-based flow cytometry, Alexa488-MEK5 binding to MEKK3; actives lie on both sides; 0 = blocked by unlabeled MEK5, 100 = vehicle | binding response (% of control), % at 10 µM | actives 1.4% (n = 290,000) | AID 1529;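 active = binding response more than 3 SD above or below the average of its plate-row segment, actives on both sides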;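 note: Alexa488 bead fluorescence after subtracting the streptavidin-only scavenger bead signal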
MEKK2wt PB1 HTS = raises or lowers MEK5 binding to wildtype human MEKK2 PB1 domain. Q9Y2U5. bead flow cytometry, Alexa488-MEK5 binding to MEKK2 WT; actives lie on both sides. binding response (% of control), % at 10 µM. actives 1.1% (n = 290,000); in the data active = binding response below about 67% or above about 130%
TMEM16A act = mouse TMEM16A channel activation, primary screen | B-score at 10 µM | actives 0.3% (n = 340,000) | Q8BHY3 | HEK293 TMEM16A/YFP-H148Q/I152L, iodide quench fluorescence; hits give low values;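 active = fluorescence-ratio B-score plate-corrected deviation score at least 3 library SD below zero, with starting fluorescence score within 5 deviations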;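 note: channel opened by trigger with iodide after compound preincubation; score built on the fluorescence ratio of max minus min over baseline; more negative score means more quench and so TMEM16A activation or potentiation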
MEKK2 mut-MEK5 = signal of MEK5 binding to mutant human MEKK2 PB1 domain | bead flow cytometry, Alexa488-MEK5 binding to MEKK2 mutant | percent response, % at 10 µM | actives 0.35% (n = 290,000) | AID 1530; in the data active = percent response above about 24%, passing the limit was not always enough
TMEM16A inh = blocks the mouse calcium-activated chloride channel TMEM16A; Q8BHY3; HEK293 TMEM16A/YFP iodide influx fluorescence, ionomycin; normalized B-score (activity score, 25-100; higher = stronger inhibition) at 10 µM; actives 1.2% (n = 310,000);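 active = ratio plate-corrected score three or more library SD toward inhibition, starting fluorescence score within five deviations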;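 note: score derived from kinetic fluorescence span divided by baseline fluorescence per well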
MEKK2wt confirm = raises or lowers MEK5 binding to wildtype human MEKK2, retest. shares compounds with MEKK3 PB1 HTS. bead flow cytometry, Alexa488-MEK5 binding to MEKK2 WT; actives lie on both sides. binding response (% of control), % at 10 µM. actives 2.4% (n = 5,900). AID 1892; in the data active = binding response below about 16% or above about 210%; inactive = in between
MEKK2mut-MEK5 = signal of MEK5 binding to mutant human MEKK2, retest; shares compounds with MEKK3 PB1 HTS; bead flow cytometry, Alexa488-MEK5 binding to MEKK2 mutant; percent response, % at 10 µM; actives 2% (n = 5,900); AID 1893; in the data active = percent response mostly above about 71%, no sharp cut-off; inactive = mostly below about 38%;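 note: higher means compound restores mutant binding toward wildtype level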
MEKK3 confirm = confirmation of inhibitors of MEK5 binding to human MEKK3; shares compounds with MEKK3 PB1 HTS; bead flow cytometry, Alexa488-MEK5 binding to MEKK3; hits give low values; binding response (% of control), % at 10 µM; actives 1.8% (n = 5,900); AID 1894;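 active = binding response below 72% of control, or above a set upper limit, though filed actives all read lower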;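 note: 100% = DMSO only wells and 0% = binding blocked by excess unlabeled MEK5; lower values mean stronger disruption of MEK5 binding to MEKK3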
An asterisk follows results filed as active; i = inactive; / = no result given; [ ] = remark or other dose. In the library only some 3.4% were active in any assay of this set; here they are far more common.

SMILES	NTR1 ag	MEKK3 PB1 HTS	MEKK2wt PB1 HTS	TMEM16A act	MEKK2 mut-MEK5	TMEM16A inh	MEKK2wt confirm	MEKK2mut-MEK5	MEKK3 confirm
CCCn1nnc2c(=O)oc3ccccc3c21	3	98	100	i	-1	i	/	/	/
COC(=O)C1C(=O)N2CCCSC2=C(C#N)C1c1cccs1 (centres undefined)	0	55*[inhibitor]	59	i	-11	i	101	0	103
CC(Sc1nncs1)C(=O)NC1CCCCC1C (centres undefined)	2	103	104	i	-1	i	/	/	/
CN1CCN(Cc2cc(Cl)c3cccnc3c2OC(=O)c2cccs2)CC1	0	72*[inhibitor]	94	i	-1	i	105	-1	100
C/C(=N\N=C\c1ccc(N(C)C)cc1)c1cccc([N+](=O)[O-])c1	-3	73*[inhibitor]	99	i	-1	i	104	11	108
CCOC(=O)c1ccc(S(=O)(=O)NNC(=O)c2cccc(N(C)C)c2)cc1	0	3.0*[inhibitor]	3.0*[inhibitor]	i	4	i	98	-3	100
Cc1ccc(-c2nc3ccccc3o2)cc1NC(=O)c1ccc2c(c1)OCO2	19	97	97	i	-2	i	/	/	/
Cc1ccsc1-c1nc(CN2C[C@@H](C)O[C@@H](C)C2)c(C)o1	1	100	97	i	-1	i	/	/	/
Cc1ccccc1Nc1nnc(SCC(=O)Nc2ccccc2[N+](=O)[O-])s1	1	133*	105	i	0	i	96	-1	102
CCCN1C=CC(=C/C=C(\C#N)C(=O)OCC)C=C1	-2	86	88	/	-9	i	/	/	/
CN(C)CCN(C)Cc1c2ccccc2c(CN(C)CCN(C)C)c2ccccc12	0	111	128	-5.5*	24*	i	156	43	106
O=C(c1cnn2c(C(F)(F)F)cc(-c3ccccc3)nc12)N1CCCCC1c1cccnc1 (centres undefined)	5	96	98	i	-3	i	/	/	/
Cc1cccc(NC(=O)N2CCC(NC(=O)c3ccccc3C)CC2)c1	3	2.0*[inhibitor]	2.0*[inhibitor]	i	-17	i	96	2	105
O=C(CN1CCN(c2ccccc2Cl)CC1)NC1CCCc2ccccc21 (centres undefined)	10	129*	106	i	1	i	102	-9	96
C#CCOCCOCCOCCNc1nc(N2CCOCC2)nc(N2CCN(C(=O)Cn3cc(CC(C)O)nn3)CC2)n1 (centres undefined)	-1	68	82	i	3	i	/	/	/
NC(=O)CSc1nnc2ccc(-c3ccc(F)cc3)nn12	2	98	100	i	1	i	/	/	/
C#CCOCCOCCOCCNc1nc(N2CCN(C(=O)CCCCCCCCCCNC(=O)[C@H]([C@@H](C)CC)n3cc(CCCCN=C(N)N)nn3)CC2)nc(N2CCN(C(=O)CCCCCCCCCCNC(=O)[C@H]([C@@H](C)CC)n3cc(CCCCN=C(N)N)nn3)CC2)n1	0	/	/	/	/	i	/	/	/
CCC(CC)NC(=O)COc1ccc(OC)cc1C=O	0	103	95	i	-11	i	/	/	/
O=C(CSc1ccc(-c2nc3ccccc3[nH]2)cn1)Nc1ccc(S(=O)(=O)NC2CC2)cc1	-1	165*	112	i	1	i	102	0	98
COc1cc(C(=O)NCc2nnc(SCC(=O)NCc3ccco3)o2)cc(OC)c1OC	2	98	104	i	0	i	/	/	/
CCN1CCN(c2cc(C)c3cc(NC(=O)c4ccncc4)ccc3n2)CC1	-2	103	114	i	17	i	/	/	/
CCOC(=O)c1c(NC(=O)CSc2ncccn2)sc2c1CCN(Cc1ccccc1)C2	/	97	97	i	-2	/	/	/	/
CCCCCCn1c(=O)c(Cc2ccccc2)c(O)c2ccccc21	-1	103	96	i	-3	i	/	/	/
COc1cc(C2Nc3ccccc3NC3=C2C(=O)CC(C)(C)C3)cc(OC)c1OC(C)=O (centres undefined)	0	93	97	i	3	i	/	/	/
Cc1ccc(NC(=O)CCC(=O)OCC(=O)c2ccc(Oc3ccc([N+](=O)[O-])cc3)cc2)cc1	1	144*	108	i	0	i	101	1	104
SMILES	NTR1 ag	MEKK3 PB1 HTS	MEKK2wt PB1 HTS	TMEM16A act	MEKK2 mut-MEK5	TMEM16A inh	MEKK2wt confirm	MEKK2mut-MEK5	MEKK3 confirm
Cc1ccc(SCCNS(=O)(=O)c2ccc(F)cc2)cc1	0	99	99	i	-4	i	/	/	/
CCOC(=O)c1cc(-c2ccccc2)sc1NC(=O)C(C)N1C(=O)c2ccccc2C1=O (centres undefined)	2	136*	105	i	0	i	97	-3	106
Oc1ccc(Nc2nc(N3CCCC3)c3ccccc3n2)cc1	12	107	153*	i	21	i	197	93*	109
COc1ccc(C(C)=O)cc1COC(=O)c1ccc2ccccc2n1	2	129*	107	i	-1	i	102	3	102
COc1ccc(N=C2SC(CC(=O)Nc3ccccc3)C(=O)N2Cc2ccccn2)cc1 (centres undefined)	1	99	93	-5.8*	-1	i	/	/	/
CCN(CC)CCCN(C(=O)c1ccc(OC)cc1)c1nc(-c2ccc(OC)cc2)cs1	2	95	165*	i	20	i	153	30	108
CCN(CC)CCCN1C(=O)C(O)=C(C(=O)c2ccco2)C1c1ccc(OC(C)C)cc1 (centres undefined)	-3	107	112	i	8	i	/	/	/
COc1cc(/C=N/NS(=O)(=O)c2ccc(C(C)(C)C)cc2)cc([N+](=O)[O-])c1O	0	96	48*[inhibitor]	i	14	i	98	1	106
Cc1ccc(NC(=S)N(CCN2CCCCC2)Cc2ccco2)cc1	-1	91	96	i	-3	i	/	/	/
CCN(C(=O)CSc1nnc(-c2ccco2)n1CC)c1c(N)n(Cc2ccccc2)c(=O)[nH]c1=O	2	/	/	i	/	/	/	/	/
CCN(CC)CCC(c1ccc2c(c1)OCO2)c1c(O)cc(OC)cc1OC (centres undefined)	0	119	150*	i	12	i	116	3	105
